Most compounds without a hit are left out; they make up all but 1.4% or so of the library.
PrPC surface inh: reduces human prion protein on the cell surface; P04156; cell surface PrPC, TR-FRET read-out; inhibition, % at 13.8 µM; 370,000 compounds, 0.43% hits; AID 720596; in the data active = inhibition above about 24%; also: 0% = median of the test wells and 100% = reference compound wells
ugtP null kill: compounds lethal to S. aureus RN4220 ugtP deletion mutant; AID 1259309; 330,000 compounds, 0.54% hits; OD600 growth, 16 h; growth inhibition, % (concentration not given with the values); in the data active = growth inhibition above about 68%;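 also: plate controls were untreated wells for no effect and antibiotic for full effect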
RN4220 kill: S. aureus RN4220 growth inhibition | OD600, 16 h | 330,000 compounds, 0.33% hits | AID 1259311 | inhibition, % (test concentration not listed); in the data active = inhibition above about 85%;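 also: plate controls were untreated cells for no effect and reference antibiotic for full effect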
BJeLR viability: kills HRASV12-expressing BJeLR cells. BJeLR (HRASV12) viability, CellTiter-Glo ATP luminescence, 48 h. inhibition, % (test concentration not listed). 300,000 compounds, 0.17% hits. AID 1554; in the data active = inhibition above about 50%
DUSP3 inh: blocks human VHR1 dual specificity phosphatase. P51452. recombinant VHR phosphatase, pNPP absorbance. inhibition, % at 13.3 µM. 290,000 compounds, 0.52% hits; in the data active = inhibition above about 50%
Target sequence (P51452 whole entry, looked up): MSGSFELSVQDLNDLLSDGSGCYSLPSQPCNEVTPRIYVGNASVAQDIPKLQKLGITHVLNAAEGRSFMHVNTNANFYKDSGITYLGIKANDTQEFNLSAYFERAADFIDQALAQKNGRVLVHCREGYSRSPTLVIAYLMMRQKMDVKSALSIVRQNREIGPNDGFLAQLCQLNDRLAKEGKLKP
SARS 3CLpro inh: SARS-CoV 3CLpro protease inhibition | 290,000 compounds, 0.14% hits | P0C6X7 | inhibition, % at 6 µM | recombinant SARS-CoV 3CLpro, quenched FRET peptide cleavage; in the data active = inhibition above about 12%
An asterisk follows results filed as active; . = no result shown.

SMILES	PrPC surface inh	ugtP null kill	RN4220 kill	BJeLR viability	DUSP3 inh	SARS 3CLpro inh
NCCCCC(N)c1cn(C(CCC(=O)O)C(=O)N2CCNCC2)nn1 (centres undefined)	.	-3	-1	.	.	.
O=C(C1=CC(C2CCCCC2)CC(OCCCCO)O1)N1CCN(Cc2ccc3c(c2)OCO3)CC1 (centres undefined)	.	-15	4	.	.	.
O=[N+]([O-])c1cnc(Sc2ccncn2)s1	-5	100*	81	62*	22	5
CCOC(=O)Cc1csc(NC(=S)NC(=O)c2ccccc2C)n1	1	8	2	-3	53*	3
CCc1ccc(/C=C/C(=O)c2cc(Br)ccc(=O)c2O)cc1	-8	95*	100*	12	17	4
COC(=O)C1=C(C(=O)OC)C2N(C)c3ccc(OC)cc3[C@@]23CC(C(=O)OC)N(C(=O)c2ccc(Br)cc2)C3=N1 (some centres undefined)	.	1	5	.	.	.
COc1cccc(-c2coc3c(C)c4oc(=O)c(CC(=O)O)c(C)c4cc23)c1	7	99*	95*	3	44	5
CC1(C)S[C@@H]2[C@H](NC(=O)Cc3ccccc3)C(=O)N2[C@H]1C(=O)O	-3	100*	100*	-5	-3	2
O=C(C1=CC(c2ccc3c(c2)OCO3)CC(OCCCCO)O1)N1CCN(Cc2ccc3c(c2)OCO3)CC1 (centres undefined)	.	2	3	.	.	.
COC(=O)c1sccc1NC(=O)C=Cc1ccc(Cl)cc1	.	2	10	.	.	.
C(#Cc1ccccc1)C[N+]1(CC#Cc2cccc3ccccc23)CCCC1	12	98*	88	11	-2	0
CC(C)NC(=O)c1ccc(CSCc2ccccc2Cl)o1	16	0	1	-2	57*	-3
Cc1cccc(/C=C/C(=O)c2cc(Br)ccc(=O)c2O)c1	-5	99*	99*	15	21	1
O=C(CSc1ccc(Cl)cc1)NN=Cc1ccc([N+](=O)[O-])o1	.	100*	46	.	.	.
COc1cccc(/C=N/Nc2ncnc(Cl)c2N)c1O	-27	.	.	56*	0	-2
COc1cccc(/C=C2\SC(=S)N(CCCC(=O)Nc3cc(C)on3)C2=O)c1	1	-7	5	100*	11	3
C=C(C)C1CC=C(C)/C(=N/NC(=O)CCC(=O)Nc2ccccc2Cl)C1 (centres undefined)	6	.	.	2	55*	-1
COC(=O)C1C[C@@]2(O)C(O)C(O)C(O)CC2N1Cc1ccc(C(C)(C)C)cc1 (some centres undefined)	.	0	7	.	.	.
O=C(NC1CCCCC1)C(O)C(O)C(=O)NC1CCCCC1 (centres undefined)	.	-1	4	.	.	.
Cc1cc(N)c2cc(NC(=O)/C=C/c3ccccc3Cl)ccc2n1	.	6	0	107*	6	-32
CCN(c1ccccc1)S(=O)(=O)c1ccc(NC(=O)c2nc(S(C)(=O)=O)ncc2Cl)cc1	.	.	.	7	1	1
O=C(NCCn1ccc2ccccc21)C1CCCCC1	5	1	-13	7	39	7
C#CCNC(=O)C1=CC(c2cn(C(C)=O)c3ccccc23)CC(OCCCCO)O1 (centres undefined)	.	-10	5	.	.	.
O=C(O)C=CC(=O)Nc1ccc(S(=O)(=O)Nc2nccs2)cc1	.	0	1	.	.	.
CC=CC(C)=CC(C)C(=O)CC(O)CC1CC(=O)NC(=O)C1 (centres undefined)	46*	.	.	.	.	.
SMILES	PrPC surface inh	ugtP null kill	RN4220 kill	BJeLR viability	DUSP3 inh	SARS 3CLpro inh
Cc1ccc(C(=O)N2CCc3ccccc32)cc1	2	13	8	3	13	-2
Cc1ccc2[nH]cc(C(=O)CN3CCN(C)CC3)c2c1	3	4	2	6	17	-4
CCOCCCNC(=S)N1CCCN(c2nc3cc(C)c(C)cc3cc2C#N)CC1	-7	-3	4	2	52*	2
CCc1ccccc1NS(=O)(=O)c1ccc(SC)cc1	3	89*	95*	4	4	1
Cc1[nH]cnc1C(=O)NN=Cc1ccc([N+](=O)[O-])s1	.	100*	100*	.	.	.
CC(=NCc1cccnc1)c1c(O)n(-c2ccccc2C)c(=O)[nH]c1=O	3	1	1	4	20	6
Nc1ccc2c3c(cccc13)-c1ccccc1-2	5	85*	71	.	.	.
Cc1cc(O)c2c(c1O)C(=O)[C@]13C(=C2O)C(=O)[C@@H]2[C@@H](O)[C@H]1[C@@H]1[C@H](O)[C@H]3C(=O)C3=C(O)c4c(O)cc(C)c(O)c4C(=O)[C@]312	.	99*	99*	.	.	.
O=S(=O)(c1ccc(F)cc1)N1CN(Cc2ccco2)c2nc3ccccc3nc21	-6	-10	-2	-4	52*	-6
CCCCOc1ccc2c(c1)C(=O)c1cc(O)ccc1-2	6	92*	20	1	3	-1
COc1ccc(C(=O)CC(=O)C(=O)Nc2cc(C)ccc2C)cc1	3	-5	0	0	34	-2
CCn1cc(C(=O)NCc2cccc(F)c2)c(=O)c2cc(F)c(N3CCN(C(=O)c4ccco4)CC3)cc21	-3	46	18	1	6	2
COc1cccc(N2CCN(CC(=O)Nc3ccccc3C(=O)NCc3ccccc3)CC2)c1	-5	4	6	.	.	.
CC(C)OCCCn1c(=O)c2ccccc2n2c(CCC(=O)NC3CCN(Cc4ccccc4)CC3)nnc12	-7	5	0	-7	53*	6
COC(=O)C(CC(C)C)N(Cc1ccccc1)S(=O)(=O)N(Cc1ccc(OC)cc1)C(CC(C)C)C(=O)OC (centres undefined)	.	-8	-1	.	.	.
O=C(C=CNc1ccc(F)cc1)c1ccco1	.	-12	13	.	.	.
O=C1C=C(c2cccc3c2oc2ccccc23)CC(c2ccc(F)cc2)C1 (centres undefined)	.	4	-5	.	.	.
Cc1ccc(C2CC=C(C(=O)O)C(c3ccccc3F)N2S(=O)(=O)c2ccc(C)cc2)cc1 (centres undefined)	.	26	24	.	.	.
COC(=O)c1[nH]c2ccccc2c1NC(=O)CN1CCCCCC1	-3	2	3	-5	-17	-1
Cc1ccc(C(C)C)c(OCC(=O)c2c(O)c3ccccc3oc2=O)c1	3	86*	86*	5	.	4
COc1ccc(OC)c(CNC(=O)C2CCN(S(=O)(=O)N3CCCCC3)CC2)c1	2	3	-2	-2	51*	5
CC[C@@]12C(=O)N(c3cccc(Br)c3)C(=O)N1C(c1ccc(Cl)cc1)C1C(=O)N(C3CCCCC3)C(=O)C12 (some centres undefined)	.	-37	0	.	.	.
Cc1cc(C)c2c(CN3CCCCC3)cc(=O)oc2c1	-2	5	4	9	9	0
